About 2,100 (0.66%) of roughly 320,000 compounds were called active. Roughly 53% stayed inconclusive and do not appear here. The call rests on the fitted dose curve; in most records, active means well fitted inhibition curve with a large enough effect in the signal ratio, with a control signal flat (not every such curve was filed as active); inconclusive means small, poorly fitted or top-dose-only effect, or effect the other way, or a change in a side signal; inactive means flat fitted curve, though single readings scatter; the % refers to the signal ratio. This excerpt belongs to a sample that is enriched for actives.
assay: qHTS Assay for Lipid Storage Modulators in Drosophila S3 Cells; conditions: BODIPY lipid droplet fluorescence, 18-24 h, cells fed with added oleic acid; cell number change: measured here: cell count max response; series mostly up to 46.1 µM;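 on cell number change: cells counted by Cell Tracker Red CMTPX staining in the red channel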
How it was run: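 Laser-scanning cytometry quantifies lipid droplet accumulation (500–530 nm total intensity; droplet/cell object ratio) in oleic acid-fed (400 uM added) Drosophila S3 cells treated with a concentration series. 20 uM Triacsin C defined 100% inhibition.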
Potency means the concentration at half of the fitted maximal effect.

Row | SMILES | Potency | cell number change [%] | outcome
1 | CC1=NN(C(N)=S)C(=O)C1N=Nc1ccccc1C (centres undefined) | inactive | 2.36 | 
2 | Cn1c(=O)c(C(=O)NCc2ccccc2)c(O)c2ccccc21 | inactive |  | 
3 | CC(=O)Nc1ccc(S(=O)(=O)N2CCN=C2SCc2cccnc2)cc1 | inactive | -0.745 | 
4 | CC1CCCCN1C(=O)CSc1nnc2c(n1)[nH]c1ccc(F)cc12 (centres undefined) | inactive | 8.7 | 
5 | CC(OC(=O)C1CC(=O)N(Cc2ccco2)C1)C(=O)Nc1ccc(F)cc1Cl (centres undefined) | inactive | -0.141 | 
6 | CC(NC(=O)CN(c1ccc(Br)cc1)S(C)(=O)=O)c1ccccc1 (centres undefined) | inactive | 6.99 | 
7 | O=C(NC1CCCC1)C(c1ccncc1)N(C(=O)Cc1cccs1)c1ccc(F)cc1 (centres undefined) | 29.1 µM (active) | 3.33 | 
8 | CCOc1ccc(/C=N/NC2=NCCCCC2)cc1 | inactive | 8.72 | 
9 | O=C(NCc1ccco1)C(c1ccc(F)cc1)N(CC1CCCO1)C(=O)Cn1nnc2ccccc21 (centres undefined) | inactive | -18.6 | 
10 | COc1ccccc1C(CC(=O)Nc1ccc(C)c(C)c1)c1ccc(OC(C)C)cc1 (centres undefined) | inactive | 11.9 | 
11 | COc1ccc(C2CC(c3cccs3)=NN2C(=O)CSc2nc3ccccc3o2)cc1 (centres undefined) | 9.2 µM (active) | -8.56 | 
12 | CN(Cc1ccccc1)c1nc2c(c(=O)[nH]c(=O)n2C)n1C | inactive | -14.1 | 
13 | CC(C)(C)c1ccc(C(=O)N2CCC3(CC2)NCCc2[nH]cnc23)cc1 | inactive | 22.1 | 
14 | CCN(CC(=O)Nc1ccccc1OC)C(=O)C1CCC1 | inactive | 0.934 | 
15 | CCn1c(NCc2ccco2)nc2c1c(=O)n(C)c(=O)n2C | inactive | -2.38 | 
16 | CCCc1ccc2oc(C(=O)N3CCN(c4cnccn4)CC3)c(C)c2c1 | inactive | -14.5 | 
17 | O=C(Cc1cccc(NC(=O)C2CCN(C(=O)CCc3ccccc3)CC2)c1)Nc1cccc(C(=O)N2CCCC2)c1 | inactive | -25.9 | 
18 | O=[N+]([O-])c1ccccc1N/N=C/c1ccccc1 | inactive | -10.2 | 
19 | Cc1ccc(-c2csc3nc[nH]c(=O)c23)cc1C | inactive | -18.4 | 
20 | Cc1ccc(OCCOC(=O)c2cc(S(=O)(=O)N3CCCCC3)ccc2N2CCOCC2)cc1 | 5.17 µM (active) | -27 | 
21 | Cc1cc(N2CCOCC2)nc2cc(O)ccc12 | inactive | -2.46 | 
22 | O=C(C(c1ccccc1)c1ccccc1)N1CCN(CC(O)COc2ccccc2)CC1 (centres undefined) | 4.61 µM (active) | -10.2 | 
23 | CCN(Cc1ccncc1)C(=O)CSc1ccc2ccccc2c1 | inactive |  | 
24 | O=C(O)CCc1ccc(-c2cccs2)n1NC(=O)c1ccc(O)cc1 | inactive | 6.61 | 
25 | COCCN(C(=O)CCl)C(C(=O)NC1CCCCC1)c1ccccc1C (centres undefined) | 23.1 µM (active) | -11.6 | 

Row | SMILES | Potency | cell number change [%] | outcome
26 | CN(C)S(=O)(=O)c1cc(NC(=O)COC(=O)CCc2ccccc2)ccc1Cl | inactive | 11.3 | 
27 | CCC(=O)Nc1ccc(S(=O)(=O)Nc2c(NC)c3ccccc3oc2=O)cc1 | 18.4 µM (active) | 8.07 | 
28 | Cc1nc2nc[nH]n2c(=O)c1CCOC(=O)c1ccccc1F | inactive | -14.3 | 
29 | CCc1ccc(CN2CCCC(CCC(=O)N3CCN(c4ccccn4)CC3)C2)o1 (centres undefined) | inactive | 5.55 | 
30 | CC1(C)Cc2c(cnn2-c2ccc(F)cc2)C(NC(=O)c2ccoc2)C1 (centres undefined) | inactive | 6.57 | 
31 | COc1ccccc1-n1cnnc1SCC(=O)N1CCOCC1 | 0.0146 µM (active) | -10.4 | 
32 | CN1/C(=C/C=C(C#N)C#N)C(C)(C)c2ccccc21 | 7.31 µM (active) | 7.31 | 
33 | O=c1c(Cl)c(NCc2ccc(F)cc2Cl)cnn1C12CC3CC(CC(C3)C1)C2 | inactive | -5.4 | 
34 | COCCNC(=O)Cn1c(=O)n(CCCC(=O)NCc2ccc3c(c2)OCO3)c(=O)c2sccc21 | inactive | 7.14 | 
35 | COC(=O)c1cc(OC)c(OC)cc1NC(=S)NC(=O)c1ccco1 | 18.4 µM (active) | -15.6 | 
36 | Cc1nn(Cc2ccc(C(=O)n3cccn3)o2)c(C)c1Br | inactive | -2.33 | 
37 | COc1ccc(/C=C2\N=C3CCCCCN3C2=O)cc1OC | inactive | -0.0934 | 
38 | O=C(Nc1ccccc1)c1cc(S(=O)(=O)N2CCOCC2)cs1 | inactive |  | 
39 | COc1cccc(C(=O)Nc2cccc(NC(C)=O)c2)c1 | inactive | -21 | 
40 | Cc1cc(C)c(S(=O)(=O)/N=C2\C=C(Nc3ccc(C(=O)O)cc3)C(=O)c3ccccc32)c(C)c1 | 0.92 µM (active) | 11.7 | 
41 | O=C1NC(=S)S/C1=C\C=C\c1ccc([N+](=O)[O-])o1 | 6.51 µM (active) | -18.3 | 
42 | CCOCCOc1cccc(C(=O)NC(C)c2ccc3ccccc3c2)c1 (centres undefined) | 13 µM (active) | -6.8 | 
43 | O=C(Nc1ccc(C(=O)N2CCOCC2)cc1)Nc1cccc(Cl)c1 | inactive | 5.64 | 
44 | CCCNc1ncnc2nc[nH]c12 | inactive | 19.1 | 
45 | CC(NC(=O)COC(=O)CNC(=O)c1ccc(-c2ccccc2)cc1)c1ccccc1 (centres undefined) | inactive | 0.973 | 
46 | Cc1ccc(S(=O)(=O)NCc2ccccc2)cc1C(=O)NCc1ccccn1 | inactive | -8.5 | 
47 | O=C(CN1CCNC(=O)C1)NCCc1ccc(Cl)cc1Cl | inactive | -23.8 | 
48 | COc1ccc(-c2cc(CCCC(=O)NCCc3cc(OC)ccc3OC)no2)cc1 | inactive | 4.57 | 
49 | Cc1ccc2c(c1)[C@@H]1CN(C)CC[C@@H]1N2S(=O)(=O)c1ccc([N+](=O)[O-])cc1 | inactive | -4.89 | 
50 | O=C(CSc1ncnc2ccccc12)Nc1cccc(S(=O)(=O)N2CCOCC2)c1 | inactive |  | 

Row | SMILES | Potency | cell number change [%] | outcome
51 | Cc1oc(/C=N/NC(=O)CN(c2ccccc2Br)S(C)(=O)=O)cc1Br | inactive | 0.768 | 
52 | COc1cc(C(=O)Nc2cccc(-c3nc4ccccc4o3)c2C)cc(OC)c1OC | inactive | -6.82 | 
53 | O=S(=O)(NC(=NCc1ccccc1)c1ccccc1)c1ccc(Br)cc1 | inactive | 2.37 | 
54 | O=C(NCc1cccc(C(F)(F)F)c1)C1CCCN(c2ncccn2)C1 (centres undefined) | inactive | 23.6 | 
55 | Cc1ccc(NC(=O)CSc2nc(N)cc(=O)[nH]2)cc1Cl | inactive | 22 | 
56 | Nc1c(-c2ccc(Cl)cc2)cnn1-c1cccc(C(F)(F)F)c1 | inactive | 10.7 | 
57 | COc1ccc(CC2S/C(=N/N=C/c3ccc(O)cc3)NC2=O)cc1 (centres undefined) | inactive | 8.53 | 
58 | CC1CCN(C(=O)c2[nH]cnc2C(=O)N[C@@H](CCCCNC(=O)OC(C)(C)C)C(=O)OC(C)(C)C)CC1 | inactive | -11.2 | 
59 | Cc1cc(-n2c(C)cc(C(=O)COc3cc(F)ccc3[N+](=O)[O-])c2C)no1 | 8.2 µM (active) | 1.91 | 
60 | Cc1cc(C)cc(NC(=O)CN2CCN(c3ncccn3)CC2)c1 | inactive | 8.39 | 
61 | CCOc1ccc(N(CC(=O)NCCOc2ccc(C)cc2)S(=O)(=O)c2ccccc2)cc1 | inactive | 23.7 | 
62 | O=C(CSc1ccc([N+](=O)[O-])cn1)Nc1nccs1 | 18.4 µM (active) | 2.83 | 
63 | O=C(CNC(=O)c1ccco1)N=Nc1c(O)[nH]c2ccc([N+](=O)[O-])cc12 | 1.03 µM (active) | 26.6 | 
64 | Nc1c(C(=O)Nc2ccccc2)sc2nc3c(c(-c4ccco4)c12)CCCC3 | inactive | -3.84 | 
65 | COc1cccc(/C=C2\SC(=S)N(CCCC(=O)N3CCCCC3CCO)C2=O)c1 (centres undefined) | inactive |  | 
66 | O=S(=O)(NC1=NCCC1)c1ccc(F)cc1 | 20.6 µM (active) | 8.19 | 
67 | CCCn1c(C)cc(C(=O)COc2ccc(C)nc2[N+](=O)[O-])c1C | inactive | 5.33 | 
68 | CCN(CC)CCCNC(=O)c1cn(CC)c2cc(N3CCN(C(=O)c4ccco4)CC3)c(F)cc2c1=O | inactive | 3.82 | 
69 | O=C(COc1ccc(S(=O)(=O)N2CCOCC2)cc1)Nc1ccccc1F |  |  | inactive [at 0.0737 µM]
70 | CCN(CC)C(=O)CSc1nc(-c2cccs2)cc(-c2cccs2)c1C#N | 14.6 µM (active) | -14 | 
71 | Cn1c(=O)c2c(nc(NCc3ccco3)n2CC(O)CO)n(C)c1=O (centres undefined) | inactive | 9.76 | 
72 | Cc1ccc(NC(=O)c2cc([N+](=O)[O-])ccc2N2CCOCC2)cc1S(=O)(=O)N(C)C | inactive | 9.84 | 
73 | CCCCCn1c(=O)[nH]c2cc(C(=O)N3CCN(c4ccccc4F)CC3)ccc2c1=O | inactive | 0.806 | 
74 | CCCCC(=O)Nc1cccc(-c2nc3ncccc3o2)c1 | inactive | 0.0678 | 
75 | Cc1nc2ccccn2c1C(=O)NNC(=O)Nc1cccc(C(F)(F)F)c1 | 1.46 µM (active) | -6.44 | 

Row | SMILES | Potency | cell number change [%] | outcome
76 | O=C(COc1ccc(-c2ccccc2)cc1)NNC(=O)Nc1ccc(F)cc1F | inactive |  | 
77 | CCOC(=O)C1CCN(C(=O)c2cccc(N3C(=O)NC4CC3(C)Oc3ccc(C)cc34)c2)CC1 (centres undefined) | inactive |  | 
78 | O=C(c1ccc(N2CCN(C(=O)c3ccccc3Br)CC2)cc1)c1cccc(F)c1 | inactive | -10.8 | 
79 | CC1CC(C)CN(C(=O)COC(=O)c2nn(C)c(=O)c3ccccc23)C1 (centres undefined) | inactive | 14.1 | 
80 | N#Cc1cccc(NC(=O)COc2ccc(-n3ccnc3)cc2)c1 | inactive | -13.2 | 
81 | CC(=O)Nc1cccc(C(=O)NC(C)c2ccc(-n3ccnc3)cc2)c1 (centres undefined) | inactive |  | 
82 | CSc1ccc(/C=C/C(=O)c2ccc(NC(C)=O)cc2)cc1 | inactive |  | 
83 | c1cncc(-c2cn(C[C@H]3CC[C@@H]([C@@H]4CC[C@H](Cn5cc(-c6cccnc6)nn5)O4)O3)nn2)c1 | 14.6 µM (active) | 9.88 | 
84 | Cc1nc([N+](=O)[O-])c(SCC(N)=O)n1Cc1ccccc1 | inactive | 11.1 | 
85 | CCOC(=O)Cc1csc(NC(=S)NC(=O)c2ccc(C)cc2)n1 | inactive | 12.7 | 
86 | CCN(C(=O)CCNC(=O)Cn1cnc2ccccc2c1=O)c1ccccc1F | inactive | -0.794 | 
87 | CCCOc1ccccc1C(=O)N(Cc1ccco1)C1CCS(=O)(=O)C1 (centres undefined) | inactive | -17.8 | 
88 | COc1ccc([N+](=O)[O-])cc1NC(=O)c1ccccc1N(C)S(C)(=O)=O | inactive | -12.5 | 
89 | C/C(=N\Nc1cc(N2CCOCC2)nc(C)n1)c1ccc(F)cc1 | inactive | -23.7 | 
90 | Cc1cccc(NC(=S)NC2CCCC2)c1 | inactive | 10.6 | 
91 | CC(OC(=O)c1nc(Cl)ccc1Cl)C(=O)Nc1ccccc1F (centres undefined) | inactive | -13.3 | 
92 | Nc1cccc(C#Cc2ccc3c(=O)c4ccccc4oc3c2)c1 | inactive | -4.2 | 
93 | CCN(CC)c1ccc(C2NC(=O)NC(C)=C2C(=O)Nc2ccccc2)cc1 (centres undefined) | 1.64 µM (active) | -25.6 | 
94 | CC(=O)c1cccc(OCC(=O)Nc2cc(S(=O)(=O)N3CCOCC3)ccc2N2CCCC2)c1 | inactive | -28.5 | 
95 | CCOC(=O)CNC(=O)CSc1nnc(-c2ccco2)n1Cc1ccco1 | inactive | -21.7 | 
96 | CCN(CC)S(=O)(=O)c1ccc(OCC(=O)NC(=O)c2ccccc2OC)c([N+](=O)[O-])c1 | inactive | 2.39 | 
97 | COc1ccc(OCC(=O)NNC(=O)Cn2c(=O)cnc3ccccc32)cc1 | inactive | 2.51 | 
